Screens: PubChem, National Center for Advancing Translational Sciences (NCATS)
Compounds with a hit are over-represented: about 9.4% of the library has one in this group of screens.
SMN2 splice up = qHTS Assay for Enhancers of SMN2 Splice Variant Expression | HEK293 SMN2-luciferase splicing reporter, luminescence, 30-36 h | Potency, µM (series often up to 46.1 µM), for inactives: top-dose activity change, positive = activation, hits mostly activators | 210,000 compounds, 2.8% hits; further: % of control where 0% means no effect; nearly all actives have a fitted effect of over 55% in size
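qHTS luciferase splicing reporter: luminescence rises when SMN2 exon 7 is included in transfected HEK293 cells. Compound exposure lasted 30-36 h at 37C, with 4.5 mM final sodium butyrate as control, followed by a ONE-Glo read.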
ELG1 repair inh = qHTS screen for small molecules that inhibit ELG1-dependent DNA repair in human embryonic kidney (HEK293T) cells expressing luciferase-tagged ELG1; AID 504467, 2011; Potency, µM (titrated, usually from 46.1 µM), without a hit: at the top dose activity change, negative = inhibition, usual class: inhibitors; 330,000 compounds, 2.3% hits; HEK293T ELG1-luciferase reporter, luminescence, 16 h; DNA damage induced by 5-fluorouridine; further: on the % scale 0 is the no-effect control and ±100 the full control effect; nearly all actives have a fitted effect of over 55% in size
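DMSO vehicle served as the neutral condition. Each well held 2,000 cells given 5-fluorouridine plus compound; after 16 hr at 37 °C/5% CO2, ONE-Glo was added and luciferase measured 30 min later.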
ELG1 genotox = qHTS screen for small molecules that induce genotoxicity in human embryonic kidney (HEK293T) cells expressing luciferase-tagged ELG1 | 330,000 compounds, 1.3% hits | HEK293T ELG1-luciferase reporter, luminescence, 16 h | Potency, µM (top dose mostly 46 µM), without a hit: at the highest dose activity change, positive = activation, hits mostly activators; further: % of control where 0% means no effect; nearly all actives have a fitted effect of over 60% in size
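Genotoxicity was scored as increased ELG1-luciferase reporter signal, measured by ONE-Glo luminescence (30 min, room temperature). Compound or vehicle exposure of the HEK293T reporter cells lasted 16 hr at 37°C.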
NPC1 prom act = qHTS Assay for NPC1 Promoter Activators; Huh7 NPC1 promoter luciferase reporter, 24 h; Potency, µM (highest dose often 9.22 µM), for inactives: at the highest dose activation, usual class: activators; 320,000 compounds, 2.4% hits; further: % of control where 0% means no effect; nearly all actives have a fitted effect of over 60% in size
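Luminescence read-out of NPC1 promoter-driven luciferase in stably transfected Huh7 cells; compounds delivered in DMSO and left 24 h at 37C, 5% CO2, qHTS titration format.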
FLuc modulator = qHTS profiling assay for firefly luciferase inhibitor/activator using purifed enzyme and Km concentrations of substrates (counterscreen for miR-21 project); purified FLuc, Km substrates, luminescence inhibition; Potency, µM (titrated, usually from 57.5 µM), inactives show at the top dose activity change, negative = inhibition, most hits filed as inhibitors; 360,000 compounds, 6.9% hits;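 further: plate controls were vehicle for no effect and reference inhibitor for full effect; nearly all actives have a fitted effect of over 55% in size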
Target sequence (P08659 whole entry, looked up): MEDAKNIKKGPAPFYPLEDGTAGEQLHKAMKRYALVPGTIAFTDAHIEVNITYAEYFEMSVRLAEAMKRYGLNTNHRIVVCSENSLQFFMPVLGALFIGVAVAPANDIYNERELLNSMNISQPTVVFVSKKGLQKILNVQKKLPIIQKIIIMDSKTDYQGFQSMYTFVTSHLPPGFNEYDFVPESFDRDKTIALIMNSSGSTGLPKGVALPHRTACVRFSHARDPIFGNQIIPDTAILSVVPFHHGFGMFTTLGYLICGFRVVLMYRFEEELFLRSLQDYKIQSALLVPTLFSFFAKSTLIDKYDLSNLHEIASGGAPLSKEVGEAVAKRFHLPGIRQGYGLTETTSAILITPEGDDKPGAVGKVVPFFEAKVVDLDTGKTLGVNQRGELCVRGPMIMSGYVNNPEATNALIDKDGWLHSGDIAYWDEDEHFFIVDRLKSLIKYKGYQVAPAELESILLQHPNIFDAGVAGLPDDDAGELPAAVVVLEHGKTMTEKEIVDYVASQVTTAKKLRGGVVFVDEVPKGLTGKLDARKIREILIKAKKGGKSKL
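Purified P. pyralis luciferase (10nM final) with 10uM D-luciferin and 10uM ATP (Km levels) in 50mM Tris acetate pH 7.5, 10mM Mg acetate, 0.01% Tween-20, 0.05% BSA; qHTS 6-point titration, ~60 µM downward; luminescence read.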
Rab9 promoter act = qHTS Assay for Rab9 Promoter Activators; AID 485297, 2010; Potency, µM (top dose mostly 9.22 µM), for inactives: at the top dose activation, negative = inhibition, usual class: activators; Huh7 Rab9 promoter-luciferase reporter, luminescence, 24 h; 320,000 compounds, 2.8% hits; further: % of control where 0% means no effect; nearly all actives have a fitted effect of over 60% in size
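Luminescence read-out: Huh7 cells stably expressing Rab9-luciferase, treated 24 h with compound at 37 °C, then lysed with luciferase reagent for 10 min at ambient before reading.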
Starred values were filed as active, the others as inactive; ? = inconclusive; / = not tested or not shown; [ ] = dose if it differs, or a comment. The call rests on the fitted dose curve; in most records, active means well fitted curve in the direction sought with a large enough effect; inconclusive means small, poorly fitted or top-dose-only effect, or another doubt; inactive means no such curve, though single readings can be large; an effect the other way counts as inactive or inconclusive. Potency means the concentration at half of the fitted maximal effect.

SMILES | SMN2 splice up | ELG1 repair inh | ELG1 genotox | NPC1 prom act | FLuc modulator | Rab9 promoter act
C[C@@H](N)CCCP(=O)(O)O | -3% | / | / | / | / | /
Cc1csc(Nc2ccc(C(=O)O)cc2)n1 | / | ? | 6% | 20% | ? | 16%
COc1ccc(Br)c(C(=O)Nc2cc3c(cc2N2CCOCC2)n(C)c(=O)n3C)c1 | -1% | / | / | / | 0% | /
Cn1c(-c2ccccc2)c(C#Cc2ccc(N)cc2)c2ccccc21 | / | 22% | -2% | / | / | /
O=C(Nc1cc2c(cc1Cl)OCCO2)c1ccco1 | 13µM* | ? | 25% | ? | 19µM* | ?
COc1ccc(OC)c2sc(N3CCN(C(=O)C(C)(C)C)CC3)nc12 | / | / | / | / | 13µM* | /
CCCC(=O)NC1CC(=O)N(c2ccc3c(c2)OCCO3)C1 (centres undefined) | / | / | / | / | -2% | /
COc1ccc(-c2cc(=O)n(-c3nc4ccccc4[nH]3)[nH]2)cc1 | ? | ? | ? | 21% | 11µM* | ?
CN1OC(COC(=O)c2ccccc2)CC1c1ccccc1 (centres undefined) | -13% | 13% | 3% | ? | 6.7µM* | 8%
CSc1ccccc1NC(=S)NC1CCCCC1 | 7% | 1% | -2% | 1% | 3% | -4%
COC(=O)c1c(NC(=O)c2ccco2)sc(C)c1C | ? | -2% | 4% | 9% | 1% | -3%
COc1ccc(/C=C2/CCc3ccccc3C2=O)cc1CN1CCOCC1 | -15% | ? | 18% | -1% | 9.5µM* | 0%
COc1ccc(-c2ccc(SCC(=O)NC3CCCCC3)nn2)cc1OC | / | ? | 9% | 27% | 5.4µM* | ?
NC(=O)C1CCN(C(=O)c2ccc(NC(=O)c3nsc4ccccc34)cc2)CC1 | / | / | / | / | 1.7µM* | /
Cc1cc2nc3ccc(=[N+](C)C)cc-3sc2cc1N | / | 0.65µM* | -2% | 12% | 17µM* | 14%
Cc1ccc(C(=O)Nc2ccc3cn[nH]c3c2)cc1S(=O)(=O)N1CCCCC1 | 1% | ? | 15% | ? | 21µM* | ?
O=C(CSc1ncc2c(n1)-c1ccccc1N(Cc1ccc(F)cc1)S2(=O)=O)NCc1ccccc1 | / | / | / | / | 2% | /
CCN(c1ccccc1)c1ccc2cc(S(=O)(=O)N3CCCC3)ccc2n1 | / | / | / | / | -1% | /
O=C(Nc1nnc(SCC(=O)N2CCCCC2)s1)c1cccs1 | ? | ? | 2% | 2% | 19µM* | 17%
COC(=O)[C@@H]1C[C@@]2(O)[C@@H](O)[C@@H](O)[C@@H](O)C[C@H]2N1Cc1ccc(C(C)(C)C)cc1 | -19% | / | / | / | / | /
O=c1oc(-c2cccc(S(=O)(=O)N3CCOCC3)c2)nc2ccccc12 | 10% | 4% | -21% | 2% | -13% | -6%
CSc1ccc(CCNC(=O)CCCn2c(=O)c3cccn3c3ccccc32)cc1 | / | / | / | / | 2% | /
CCOC(=O)N1CCc2c(sc3c2c(=O)n(-c2ccc(F)cc2)c(=O)n3CC(=O)c2ccccc2)C1 | -4% | / | / | / | -1% | /
Cc1c(C(=O)Nc2cccc([N+](=O)[O-])c2)cnn1-c1ccccc1 | / | ? | ? | 2.8µM* | 9.5µM* | 2.5µM*
CC(=O)NNc1ncnc2c1cnn2-c1ccccc1 | 7% | -7% | 8% | -4% | -5% | 0%
SMILES | SMN2 splice up | ELG1 repair inh | ELG1 genotox | NPC1 prom act | FLuc modulator | Rab9 promoter act
Cc1cc(C)c(NC(=O)c2c(C)oc3c2C2=NCCN2C=N3)c(C)c1 | / | / | / | / | -1% | /
Cc1nc(-c2ccc(C(=O)Nc3ccccc3F)cc2)cs1 | 2.8µM* | ? | ? | 0.11µM* | 0.24µM* | ?
C=C(C)C(=O)OCC(C)O (centres undefined) | -6% | / | / | / | / | /
COc1ccc(C(=O)Nc2ccc(F)cc2F)cc1OC | 4% | ? | 14% | 13% | -1% | 15%
COc1ccc2cc(C(=O)N3CCc4ccccc43)[nH]c2c1 | / | ? | ? | ? | 0.95µM* | 4µM*
Cc1ccc(-c2cc(C(=O)NCc3ccccn3)c3ccccc3n2)cc1C | 13µM* | ? | -4% | 19% | 1.5µM* | 23%
COc1ccc(-c2cc(C(F)(F)F)nc(SCC(=O)NCC(C)C)n2)cc1OC | 11% | / | / | / | 3% | /
O=C(O)c1cc(N(Cc2ccccc2O)Cc2cc(O)ccc2O)ccc1O | -11% | / | / | / | / | /
CC(=O)c1ccc(OC(=O)/C=C/c2ccccc2)cc1 | / | 5% | 2% | -3% | 2.7µM* | -2%
OCc1cn(-c2ccccc2)nc1-c1ccco1 | -5% | ? | ? | ? | 17µM* | 24%
O=C(Nc1ccc(F)cc1)c1ccc(CSc2ccc(Cl)cc2)o1 | / | 0% | -7% | -1% | ? | -3%
COc1cc(Cl)cc(/C=C/c2ccc3ccccc3n2)c1OC(C)=O | 2.5µM* | ? | ? | 2µM* | 6.7µM* | 2.5µM*
CC(=O)CSc1nnc2cc(C)c3cc(C)cc(C)c3n12 | / | / | / | / | -14% | /
CCCOc1ccc(CNC(=O)c2[nH]c3cc(OC)ccc3c2Sc2ccccc2)cc1 | / | / | / | / | 6% | /
O=C(Nc1ccc(N2CCOCC2)c(Cl)c1)c1ccc(Br)o1 | 4.5µM* | ? | ? | 1.4µM* | 8.5µM* | 3.2µM*
CCN(CC)CCNC(=O)c1ccc(Cn2c(SCc3ccccc3)nc3cccnc32)cc1 | / | / | / | / | 13µM* | /
Cc1ccc2cc(CN(CCN(C)C)C(=O)Nc3ccc(Cl)cc3)c(=O)[nH]c2c1 | / | 4% | -1% | 0% | 11µM* | 2%
